# Screening results as filed in PubChem.
# Cruzain Triton – qHTS Assay for Promiscuous and Specific Inhibitors of Cruzain (with detergent) | purified cruzain, Z-FR-AMC fluorescence, 0.01% Triton | Potency, µM, inactives show max response, negative = inhibition, most hits filed as inhibitors | actives 0.43% (n = 200,000);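 further: plate controls were neutral wells for no effect and buffer without enzyme for full effect; nearly all actives have a fitted effect of over 40% in size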
# Target sequence (P25779 123-467 limits assumed): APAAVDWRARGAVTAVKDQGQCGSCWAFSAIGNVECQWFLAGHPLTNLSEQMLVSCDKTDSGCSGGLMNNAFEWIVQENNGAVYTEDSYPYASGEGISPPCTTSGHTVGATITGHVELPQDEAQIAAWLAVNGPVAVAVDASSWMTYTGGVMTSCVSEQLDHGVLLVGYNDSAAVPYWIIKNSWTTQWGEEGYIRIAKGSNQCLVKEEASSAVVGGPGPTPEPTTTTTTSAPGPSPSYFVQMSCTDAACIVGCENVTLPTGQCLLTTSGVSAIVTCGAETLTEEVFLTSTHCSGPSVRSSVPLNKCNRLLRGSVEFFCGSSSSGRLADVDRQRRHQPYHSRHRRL
#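 Cysteine protease activity tested under reducing, mildly acidic conditions (100 mM sodium acetate pH 5.5, 5 mM DTT) plus 0.01% Triton X-100. Cruzain 1.5 nM; substrate Z-FR-AMC 2 uM; 15 min compound preincubation at room temperature.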
# Cruzain noTriton – qHTS Assay for Promiscuous and Specific Inhibitors of Cruzain (without detergent) | purified cruzain, Z-FR-AMC fluorescence, no detergent | Potency, µM, inactives show max response, negative = inhibition, hits mostly inhibitors | AID 1476, 2009 | Cruzipain (Trypanosoma cruzi), P25779 | actives 2.3% (n = 200,000);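 further: plate controls were enzyme without inhibitor for no effect and buffer without enzyme for full effect; nearly all actives have a fitted effect of over 40% in size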
#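 Detergent-free condition (0.00005% Triton X-100) in acetate buffer pH 5.5 with DTT. 1.5 nM enzyme and compound were pre-mixed 15 min, then 2 uM Z-FR-AMC substrate added; reaction progress from fluorescence change between first and third reads (60 s).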
# Papain counter – qHTS Assay for Inhibitors of Papain: Counterscreen for Cruzain Assay; shares compounds with Cruzain Triton; purified papain, Z-FR-AMC fluorescence cleavage; Potency, µM, for the others: max response, negative = inhibition, hits mostly inhibitors; actives 41% (n = 410); AID 2161, 2009;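 further: 0% = no-compound wells and -100% = no-enzyme wells; nearly all actives have a fitted effect of over 35% in size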
# Target sequence (P00784 whole entry, looked up): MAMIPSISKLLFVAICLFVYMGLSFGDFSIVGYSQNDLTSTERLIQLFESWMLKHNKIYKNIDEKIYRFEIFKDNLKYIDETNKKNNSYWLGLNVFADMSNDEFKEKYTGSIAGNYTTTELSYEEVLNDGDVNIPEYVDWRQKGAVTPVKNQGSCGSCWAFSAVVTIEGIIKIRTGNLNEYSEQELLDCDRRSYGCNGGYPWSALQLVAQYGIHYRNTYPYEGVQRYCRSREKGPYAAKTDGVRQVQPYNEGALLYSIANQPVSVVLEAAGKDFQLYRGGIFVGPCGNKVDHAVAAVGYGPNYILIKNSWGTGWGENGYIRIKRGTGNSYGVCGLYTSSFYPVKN
# Starred values were filed as active, the others as inactive; ? = inconclusive; nt = no result shown. Shown are actives, neighbours in structure and some others; about 2.4% of the full set was active somewhere. The call rests on the fitted dose curve; in most records, active means well fitted curve in the direction sought with a large enough effect; inconclusive means small, poorly fitted or top-dose-only effect, or another doubt; inactive means no such curve, though single readings can be large; an effect the other way counts as inactive or inconclusive. Potency means the concentration at half of the fitted maximal effect.
SMILES,Cruzain Triton,Cruzain noTriton,Papain counter
CN(C)c1ncc2nc(-c3ccccc3)c(=O)n(C[C@H]3CCCO3)c2n1,-2%,7%,nt
O=C(NCCc1nc2ccccc2n1CCOc1ccc(Cl)cc1)C1CCCCC1,1.3µM*,0%,8.9µM*
CC1(C)O[C@@H]2C[C@H]3[C@H]4C[C@H](F)C5=CC(=O)C=C[C@@]5(C)[C@@H]4[C@H](O)C[C@]3(C)[C@]2(C(=O)CO)O1,-5%,-9%,nt
CSc1nc(N(CCO)CCO)c2sc3nc(-c4ccco4)c4c(c3c2n1)CCC4,10µM*,3.2µM*,13µM*
CC(C)(C)c1ccc(C(=O)NCC(=O)OCC(=O)Nc2ccccc2[N+](=O)[O-])cc1,-6%,5%,nt
CN(CCNC(=O)c1cc2c(=O)n(C)c3ccccc3c2n1C)Cc1ccccc1,14µM*,?,-18%
N#Cc1nc(Nc2cccc(-c3ccccc3)c2)nc(NC2CCCC2)n1,nt,nt,2.5µM*
C[C@@H](C(=O)O)c1cccc(C(=O)c2ccccc2)c1,-8%,-6%,nt
Cc1ccc2[nH]c(=O)c(CN(Cc3cccs3)Cc3nnnn3Cc3ccco3)cc2c1,nt,nt,-13%
O=C1OC(/C=C/c2ccc(Cl)cc2)=NC/1=C/c1ccco1,2.5µM*,16µM*,-15%
Cc1ccc(NC(=O)CN2C(=O)CSc3ccc(S(=O)(=O)N4CCCC4)cc32)cc1F,-6%,-1%,nt
Cc1ccc2nc(NC(=O)c3cccs3)sc2c1,0%,-8%,nt
COc1ccc(C(=O)CC2(O)C(=O)N(Cc3cccc(C(F)(F)F)c3)c3ccccc32)cc1 (stereo not given),-14%,14%,nt
N#[N+]c1ccc(Nc2ccccc2)cc1,1%,1%,nt
O=C(NCCc1ccccc1)c1ccc(Cl)c([N+](=O)[O-])c1,-7%,-20%,nt
O=C(Nc1ccc2c(c1)OCO2)C1CCN(S(=O)(=O)Cc2ccccc2)CC1,2%,-9%,nt
CN1C(=O)/C(=N\OC(=O)c2cccc3ccccc23)c2ccccc21,3.2µM*,7.9µM*,16µM*
Nc1c(-c2nc(-c3cccs3)no2)nnn1-c1cccc(F)c1,0%,-1%,nt
Cc1ccc2c3c(c(SCC(=O)Nc4nccs4)nc2c1)CCCC3,2%,1%,nt
CCS(=O)(=O)c1cccc(C(=O)N2CCN(c3nc4c(C)ccc(Cl)c4s3)CC2)c1,7.9µM*,?,-6%
CC1(C)Cc2c(C#N)c(N3CCN(C(=O)c4ccccc4)CC3)nc(-c3ccco3)c2CS1,28µM*,25µM*,7.9µM*
C=CCOc1c(Br)cc(/C=N/NC(N)=O)cc1OC,-3%,7%,nt
CCc1ccc(CNC(=O)c2ccc3nc(SCc4ccc(F)cc4)n(C)c3c2)cc1,-1%,16%,nt
Cc1nn(CC(=O)NCCc2ccccc2Cl)c(=O)c2nn(-c3ccccc3)c(C)c12,-1%,?,nt
CCC1CCCCN1C(=O)c1nn(-c2ccc(C)cc2)c(=O)c2c1c1ccccc1n2C (stereo not given),-1%,-1%,nt
SMILES,Cruzain Triton,Cruzain noTriton,Papain counter
O=C(NCCc1nc2ccccc2n1Cc1ccccc1F)c1ccc(F)cc1,3.2µM*,8%,-9%
COc1ccc(/C=C/C(=O)c2ccc(Cl)cc2)c(OC)c1,-6%,1%,nt
CN(c1ccccc1)c1nc(C#N)nc(N2CCOCC2)n1,nt,nt,1.3µM*
COc1ccc(Nc2nc(C#N)nc(NC3CCCC3)n2)cc1,nt,nt,0.56µM*
CCCOc1cccc(C(=O)Nc2ccc(-c3nc4ccccc4s3)c(Cl)c2)c1,-4%,?,nt
O=C(CCN1CCCCC1)c1ccccc1,-5%,-13%,nt
COc1ccc(CCNC(=O)c2sc3ccccc3c2Cl)cc1OC,-11%,9%,nt
CCCCOC(=O)c1ccc(Nc2nc3ccccc3c3nnc(C)n23)cc1,-3%,?,nt
O=C(CNC(=O)c1ccccc1)OC(C(=O)Nc1cc(C(F)(F)F)ccc1Cl)c1ccccc1 (stereo not given),7.1µM*,10µM*,-17%
Clc1cccc(/C=N/Nc2nc(Cl)nc3ccccc23)c1,-10%,?,nt
CCOc1ccc(NC(=O)Cn2c(=O)n(-c3cccc(Cl)c3)c(=O)c3c2c2cc(C)ccc2n3C)cc1,2%,-3%,nt
O=C(COc1ccc(-c2nnco2)cc1)NCc1ccccc1Cl,-4%,18%,nt
COc1ccc(N(CC(=O)O)N=O)cc1,3%,3%,nt
COc1cccc(CNC(=O)c2ccc3c(c2)N(Cc2ccc(F)cc2Cl)C(=O)c2ccccc2S3)c1,1%,13µM*,7%
CCn1nc(-c2ccccc2)nc2c(=O)n(C)c(=O)nc1-2,2.2µM*,1.3µM*,4%
Cc1ccc(C(=O)NCCc2csc(-c3cccc(F)c3)n2)cc1C,-9%,?,nt
CNC(=O)c1[nH]cnc1C(=O)Nc1ccc(C)cc1,-2%,-12%,nt
Cc1ccc(NCc2cc3cc4c(cc3n(CC(=O)Nc3ccc(C)cc3)c2=O)OCCO4)cc1,-7%,?,nt
COc1cccc(NC(=S)NCCC(c2ccccc2)c2ccccc2)c1,-3%,-9%,nt
Cc1ccc(C(=O)CNc2cccc(Cl)c2)cc1,-1%,-23%,nt
Cc1cccc(OCCn2c(CCNC(=O)C3CCCCC3)nc3ccccc32)c1,nt,nt,-1%
CC(C)Sc1cc(N2CCOCC2)nc(-c2ccccc2)n1,-5%,-8%,nt
CCOC(=O)CCc1nc2ccccc2[nH]1,-5%,-1%,nt
CC(C)NC(=O)COC(=O)CNC(=O)C1CCCCC1,nt,nt,-58%
Cc1ccccc1OCCn1c(CCNC(=O)C2CCCCC2)nc2ccccc21,1.4µM*,-2%,-3%
SMILES,Cruzain Triton,Cruzain noTriton,Papain counter
Cc1ccc2[nH]c(=O)c(CN(CCO)Cc3nnnn3Cc3ccco3)cc2c1,nt,nt,1%
Cc1cccc(C)c1OCCCn1c(CCNC(=O)C2CCCCC2)nc2ccccc21,3.5µM*,7%,-21%
O=C(/C=C/c1ccc(Cl)c([N+](=O)[O-])c1)Nc1ccc(NC(=O)c2ccco2)cc1,3%,?,nt
N#Cc1nc(N2CCCCC2)nc(N2CCOCC2)n1,0.89µM*,1µM*,1µM*
CCc1nnc(NC(=O)CN2CCN(c3nc(-c4ccccc4)cs3)CC2)s1,-3%,?,nt
CCCn1c2ccc(F)cc2c2nnc(SCCN3CCCCC3)nc21,2µM*,2µM*,13µM*
CCOC(=O)c1ccc(NC(=O)Cn2nc3c4ccccc4n(Cc4cccc(F)c4)cc-3c2=O)cc1,0%,1%,nt
Cc1ccc(CC(=O)Nc2nc3ccccc3s2)cc1,-11%,-10%,nt
Cc1cc(OCCCn2c(CCNC(=O)C3CCCCC3)nc3ccccc32)ccc1Cl,1.4µM*,7%,13µM*
COc1ccc(-c2csc3nc(C)n(-n4cccc4)c(=O)c23)cc1OC,-5%,8%,nt
CC(C)(C)OC(=O)N/N=C/c1ccc(N2CCOCC2)s1,-5%,8%,nt
COc1cccc2c1[C@@H]1CN(CCCCn3c(=O)[nH]c4c(sc5ncc(-c6ccccc6)nc54)c3=O)C[C@@H]1CO2,28µM*,?,-13%
N#Cc1nc(N2CCOCC2)nc(N2CCOCC2)n1,1.1µM*,1.3µM*,1.3µM*
N#Cc1nc(N2CCCC2)nc(N2CCCC2)n1,7.9µM*,5µM*,5.6µM*
CC(C)N(CCC(=O)c1ccc2ccccc2c1)Cc1ccccc1,7.9µM*,7.9µM*,-15%
CCOC(=O)c1ccc(S(=O)(=O)NCC(c2ccc(N(C)C)cc2)c2c[nH]c3ccccc23)cc1 (stereo not given),-4%,?,nt
